Assay results as given in PubChem BioAssay (NCI).
About 79,000 compounds went through this panel and 15% of them were active in at least one assay; those are over-represented in the sample as a whole. Rule as the data show it: active = growth inhibition above about 70%; inactive = the rest.

Key:
[1] = NCI Yeast Anticancer Drug Screen. Data for the rad50 strain (AID 155);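 also: 0% = growth of vehicle-only cultures of the same strain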; settings: S. cerevisiae rad50 strain growth inhibition; at 50.0 µM; active compounds read high
How it was run: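 A DNA repair-deficient yeast mutant serves as the test organism; compound-induced growth inhibition is calculated against vehicle-treated cells.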

[2] = NCI Yeast Anticancer Drug Screen. Data for the mec2-1 strain (AID 157); settings: S. cerevisiae mec2-1 strain, at 50.0 µM, active compounds read high
How it was run: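 Mutant yeast (mec2-1) grown with compound; growth inhibition relative to vehicle control reported.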

[3] = NCI Yeast Anticancer Drug Screen. Data for the sgs1 mgt1 strain (AID 161);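 also: 0% = growth of cultures given vehicle only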; settings: S. cerevisiae sgs1 mgt1 strain, at 50.0 µM, active compounds read high
How it was run: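 Yeast cells carrying a defined DNA-repair defect were exposed to test compounds. Growth inhibition was measured relative to vehicle-treated controls.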

[4] = NCI Yeast Anticancer Drug Screen. Data for the cln2 rad14 strain (AID 165);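 also: 0% = growth equal to vehicle treated cultures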; settings: S. cerevisiae cln2 rad14 strain, at 50.0 µM, active compounds read high
How it was run: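 Readout is yeast growth inhibition versus vehicle-treated controls, using a strain with cln2 and rad14 alterations exposed to compound.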

[5] = NCI Yeast Anticancer Drug Screen. Data for the bub3 strain (AID 167); settings: S. cerevisiae bub3 mutant strain, at 50.0 µM, active compounds read high
How it was run: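 Inhibition values come from growth of compound-treated mutant yeast normalised to vehicle-treated controls.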

[6] = NCI Yeast Anticancer Drug Screen. Data for the mlh1 rad18 strain (AID 175); settings: S. cerevisiae mlh1 rad18 strain growth inhibition; at 50.0 µM; active compounds read high
How it was run: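 Genetically defined yeast (DNA repair-deficient) exposed to compounds; growth inhibition determined relative to vehicle.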

Measured: growth inhibition

c1ccc2c(c1)[nH]c1ccccc12
inactive: [1] -30.9% | [2] -15.9% | [3] 1.65% | [4] -3.05% | [5] -5.5% | [6] 7.05%

O=C(NC(CS)C(=O)O)c1cnc2ccccc2n1 (stereo unspecified)
inactive: [1] -4.8% | [2] -12.9% | [3] 21.2% | [4] -9.9% | [5] 18.6% | [6] 0.3%

CCNC(=O)C(C(=O)O)c1ccccc1 (stereo unspecified)
inactive: [1] 1.8% | [2] -5.55% | [3] 5.15% | [4] -21.1% | [5] -13.9% | [6] 5.2%

CCOC(=O)C(C)=P(c1ccccc1)(c1ccccc1)c1ccccc1
inactive: [1] -1.6% | [2] -5.8% | [3] -1% | [4] -39.2% | [5] -0.7% | [6] -11.3%

COCCN(C)C(c1ccccc1)C(O)c1ccccc1 (stereo unspecified)
inactive: [1] 4.8% | [2] -12.9% | [3] 4.3% | [4] -37% | [5] 4.95% | [6] 4.1%

COC(=O)c1ccccc1NC(=O)N(c1ccccc1)c1ccccc1
inactive: [1] 1.35% | [2] -3.45% | [3] 14.4% | [4] -12.2% | [5] 17.8% | [6] -1.55%

COC(=O)c1c(O)cc(OC)cc1OCc1ccccc1
inactive: [1] 10.7% | [2] -4.4% | [3] -4.8% | [4] 27.6% | [5] 31.4% | [6] 2.95%

S=c1[nH]ncn1/N=C/c1ccccc1Cl
inactive: [1] 23.6% | [2] 37% | [3] 54.4% | [4] 22.9% | [5] -5.65% | [6] 37.6%

Cc1c2oc3c(C)ccc(C(=O)NCCN4CCCC4)c3nc-2c(C(=O)NCCN2CCCC2)c(N)c1=O
inactive: [1] 64.5% | [2] 17.4% | [3] 5.9% | [4] 4.2% | [5] 3.6% | [6] 9.65%

CSC1(C(=O)O)C2CCC3C2CCC31 (stereo unspecified)
inactive: [1] 12.7% | [2] 16.1% | [3] 9.95% | [4] 26.9% | [5] 51.2% | [6] 41.5%

O=S1(=O)C2CCC(Br)C1CCC2Br (stereo unspecified)
inactive: [1] 9.65% | [2] 13.8% | [3] 7.65% | [4] 14.2% | [5] -2.65% | [6] 10.9%

COC(=O)C(N)CSc1ccc([N+](=O)[O-])cc1[N+](=O)[O-] (stereo unspecified)
inactive: [1] 37.5% | [2] 39.5% | [3] 40.2% | [4] 25.1% | [5] 16.1% | [6] 48.9%

CCCCCCCC/C=C\CCCCCCCCOC(=O)CC(O)C(=O)OCCCCCCCC/C=C\CCCCCCCC (stereo unspecified)
inactive: [1] -22.6% | [2] -4.05% | [3] -7.5% | [4] -22.9% | [5] -9.8% | [6] -17.2%

O=C(CC(=O)c1ccccc1)CC(=O)c1ccc(C(=O)CC(=O)CC(=O)c2ccccc2)cc1
inactive: [1] 29.4% | [2] 1.3% | [3] 30.9% | [4] 0.85% | [5] -1.8% | [6] 22.4%

CC1CNC(=S)SSC(=S)N1 (stereo unspecified)
inactive: [1] 35.8% | [2] 26.5% | [3] 20.9% | [4] 32.7% | [5] 14.1% | [6] 27.7%

O=Cc1c2cnc(c1O)CSCCCCSC2
inactive: [1] -9.2% | [2] -3.8% | [3] -10.8% | [4] -45.2% | [5] -16.4% | [6] -1.8%

COC(=O)C(C(=O)C(N)=O)c1csc(-n2nc(-c3ccccc3)cc2-c2ccccc2)n1 (stereo unspecified)
inactive: [1] -1.5% | [2] -13.4% | [3] -13.8% | [4] 10.2% | [5] 30.2% | [6] -7.2%

O=C1CSC(c2ccc([N+](=O)[O-])cc2)N1c1nncs1 (stereo unspecified)
inactive: [1] -10.9% | [2] -6.8% | [3] 7.25% | [4] -2.65% | [5] -8.7% | [6] 0.55%

O=C(O)C(CCl)c1ccccc1 (stereo unspecified)
inactive: [1] 7.05% | [2] -3.1% | [3] 0.4% | [4] -17.1% | [5] 9.85% | [6] 2.25%

CC1=NN(c2nc(N)nc(CO)n2)C(C)(C)C1
inactive: [1] 12.2% | [2] 5.75% | [3] 3.2% | [4] 5.55% | [5] 1% | [6] -72.5%

C[C@@]12CCC[C@H]1[C@@H]1CCC3=CC(=O)CC[C@]3(C)[C@H]1CC2
inactive: [1] 4.15% | [2] 1.45% | [3] -5.55% | [4] -27.1% | [5] 10.7% | [6] 1.05%

CC(=O)c1cc([N+](=O)[O-])c(O)c([N+](=O)[O-])c1O
inactive: [1] 20.4% | [2] -2.2% | [3] -14.6% | [4] 12.2% | [5] 7.8% | [6] 8.65%

Cc1ccc2c(c1)C(C)(C)C(C)C2(C)C (stereo unspecified)
inactive: [1] -3.05% | [2] -8.2% | [3] -13.8% | [4] -19.9% | [5] 9.25% | [6] 21.3%

O=C1C=C(C2=CC(=O)C(=O)c3ccccc32)c2ccccc2C1=O
inactive: [1] 27.5% | [2] 9.45% | [3] 6.55% | [4] -5% | [5] 53.1% | [6] 35.2%

O=C1CN(c2cccc(Cl)c2)C(=O)CN1CCN1CC(=O)N(c2cccc(Cl)c2)CC1=O
inactive: [1] -35.2% | [2] -11.7% | [3] -19.6% | [4] -7.8% | [5] -37.5% | [6] -32.2%

CCCCCCCCCCC#N
inactive: [1] 15.2% | [2] -8.4% | [3] -5.6% | [4] 14.6% | [5] 9.15% | [6] -17.6%

COc1cc2c(cc1OC)C1Cc3ccc(OC)c(OC)c3C[N+]1([O-])CC2 (stereo unspecified)
inactive: [1] -24.9% | [2] -16.8% | [3] -6.95% | [4] 9.6% | [5] -15.6% | [6] -3.2%

CC1=C(O)c2cn(C)cc2C(=O)C1=O
inactive: [1] 26.1% | [2] 24.9% | [3] 18% | [4] 26.6% | [5] 31.9% | [6] 28.3%

O=C1O[C@H]2C3C4CCC(C4[C@@H]2I)[C@H]13 (stereo partly specified)
inactive: [1] -13.7% | [2] -13.8% | [3] -9.1% | [4] 19.9% | [5] 14.1% | [6] 16.6%

COc1cc(CCC(C)=O)ccc1OC(=O)c1c(-c2c(F)cccc2Cl)noc1C
inactive: [1] 1.85% | [2] -12.2% | [3] 14.3% | [4] 19.3% | [5] 10.3% | [6] 3.5%

C=CCOC(=O)Nc1cc(Cl)ccc1C
inactive: [1] 3.9% | [2] 1.2% | [3] -8.5% | [4] -9.25% | [5] -1.55% | [6] -9.8%

Cl/C(=C\c1ccccc1)c1ccccc1
inactive: [1] 20.4% | [2] -6.55% | [3] -5.7% | [4] -42.5% | [5] 7.7% | [6] -6.55%

CC(=O)c1c(O)c(Nc2ccccc2)cc2nc3ccccc3nc12
inactive: [1] -4.45% | [2] 3.95% | [3] -0.4% | [4] -10.3% | [5] -8.75% | [6] -23.3%

Cc1cc(N(CCC#N)S(=O)(=O)c2ccccc2)ccc1/C=C1\N=C(c2ccc(Cl)cc2)OC1=O
inactive: [1] -4.5% | [2] 6.9% | [3] 7.8% | [4] -18.6% | [5] -2.7% | [6] 17.4%

CN(C)c1c([O-])c(=[N+](C)C)c1=O
inactive: [1] -37.9% | [2] -14.2% | [3] -20.2% | [4] -10.6% | [5] -5.55% | [6] -45.9%

Cc1ccc2ccccc2c1[N+](=O)[O-]
inactive: [1] 43.5% | [2] 5% | [3] 37.3% | [4] 17.1% | [5] 21.6% | [6] 36.5%

O=C(O)C(CS)(c1ccccc1)c1ccccc1
inactive: [1] 0.65% | [2] 8.25% | [3] 7.7% | [4] 5.95% | [5] -2.85% | [6] 11.4%

Cc1ccc(NC(=O)c2ccc(Cl)cc2)cc1Cl
inactive: [1] 18.9% | [2] 1.35% | [3] 2.95% | [4] -9.65% | [5] 13.8% | [6] -2.3%

Cc1nc(C)c(N2CCN(C(=O)O)CC2)c(=O)[nH]1
inactive: [1] -23.6% | [2] -10.9% | [3] -16% | [4] 9.85% | [5] 5.15% | [6] -58.4%

C#CCNC(=O)CCC(N)C(=O)O (stereo unspecified)
inactive: [1] -0.1% | [2] -15.2% | [3] -14.8% | [4] 3.05% | [5] -11.8% | [6] 2.65%

COC(=O)C(=O)c1c(C2CC2)[nH]c2[nH]n(-c3ccccc3)c(=O)c2c1=O
inactive: [1] 11% | [2] 20.1% | [3] 12.4% | [4] -9.2% | [5] -1.1% | [6] 3.6%
